Source: PubChem BioAssay
Compounds with a hit are over-represented: about 8.7% of the library has one in this group of screens.
Sfp inh: qHTS Assay for Inhibitors of Bacillus subtilis Sfp phosphopantetheinyl transferase (PPTase); 4'-phosphopantetheinyl transferase ffp (Bacillus subtilis), Q9F4F7; Potency, µM, for the others: largest response in the series, negative = inhibition, most hits filed as inhibitors; Biochemical Sfp PPTase activity, qHTS; 310,000 tested, 3.5% active;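 further: the enzyme is Sfp with the accession as filed and its product quenches rhodamine fluorescence; 0% = enzyme reaction without inhibitor and -100% = no enzyme wells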
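Reaction rates are the 30-min fluorescence difference (ex 525, em 598 nm) in wells containing 15 nM Sfp, 5 uM rhodamine-CoA and 12.5 uM BHQ-2-YbbR at pH 7.6 with 10 mM MgCl2.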
JMJD2A Tudor inh: qHTS Assay for Inhibitors of JMJD2A-Tudor Domain; 390,000 tested, 4.4% active; AID 504339, 2011; AlphaScreen JMJD2A-Tudor / H3K4me3 peptide binding; Potency, µM (titrated, usually from 114 µM), inactives show at the highest dose activity change, negative = inhibition, actives largely listed as inhibitors; further: on the % scale 0 is the no-effect control and ±100 the full control effect; nearly all actives have a fitted effect of over 50% in size
Target sequence (O75164 whole entry, looked up, the tested form may be a part): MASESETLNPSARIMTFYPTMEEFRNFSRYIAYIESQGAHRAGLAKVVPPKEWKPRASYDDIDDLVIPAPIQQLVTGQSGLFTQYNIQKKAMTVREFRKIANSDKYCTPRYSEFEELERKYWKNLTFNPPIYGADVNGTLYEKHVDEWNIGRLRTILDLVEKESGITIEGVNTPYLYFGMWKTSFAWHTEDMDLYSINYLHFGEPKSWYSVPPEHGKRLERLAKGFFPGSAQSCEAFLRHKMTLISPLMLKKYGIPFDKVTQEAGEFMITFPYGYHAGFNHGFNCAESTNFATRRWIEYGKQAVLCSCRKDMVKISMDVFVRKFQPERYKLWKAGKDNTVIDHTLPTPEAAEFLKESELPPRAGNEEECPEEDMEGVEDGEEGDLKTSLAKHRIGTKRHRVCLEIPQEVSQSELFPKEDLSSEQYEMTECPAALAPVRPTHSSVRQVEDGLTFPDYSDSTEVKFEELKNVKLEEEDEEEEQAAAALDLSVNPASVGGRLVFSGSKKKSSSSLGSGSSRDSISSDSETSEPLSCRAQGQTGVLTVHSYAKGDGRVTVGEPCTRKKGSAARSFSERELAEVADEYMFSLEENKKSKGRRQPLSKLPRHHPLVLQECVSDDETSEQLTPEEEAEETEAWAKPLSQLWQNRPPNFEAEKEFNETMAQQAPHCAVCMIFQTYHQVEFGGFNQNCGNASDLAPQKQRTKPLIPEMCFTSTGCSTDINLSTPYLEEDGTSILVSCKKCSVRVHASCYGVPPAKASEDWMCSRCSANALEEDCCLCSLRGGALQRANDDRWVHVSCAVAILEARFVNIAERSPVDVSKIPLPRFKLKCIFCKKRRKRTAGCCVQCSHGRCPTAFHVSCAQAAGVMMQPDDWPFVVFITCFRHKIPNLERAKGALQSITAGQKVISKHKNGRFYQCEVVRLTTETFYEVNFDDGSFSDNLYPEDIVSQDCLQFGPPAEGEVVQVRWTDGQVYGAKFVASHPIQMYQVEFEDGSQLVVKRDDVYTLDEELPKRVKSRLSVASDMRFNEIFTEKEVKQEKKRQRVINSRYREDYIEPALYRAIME
HP1b chromo inh: HTS for Inhibitors of HP1-beta Chromodomain Interactions with Methylated Histone Tails. AlphaScreen HP1-beta / biotin-H3K9me3 peptide binding. Potency, µM (titrated, usually from 114 µM), inactives show top-dose activity change, negative = inhibition, usual class: inhibitors. 390,000 tested, 0.56% active; further: nearly all actives have a fitted effect of over 70% in size
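HP1-beta protein (50 nM final) preincubated 30 min at room temperature with biotinylated H3(1-18)K9me3 peptide (50 nM) in PBS pH 7.4, 0.01% Tween-20, then compound added for 30 min. AlphaScreen streptavidin donor/nickel chelate acceptor beads (10 ug/mL final), 30 min dark, luminescence read.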
G9a inh: qHTS Assay for Inhibitors of Histone Lysine Methyltransferase G9a | Histone-lysine N-methyltransferase EHMT2 (Homo sapiens), Q96KQ7 | G9a H3K9 monomethylation, AlphaScreen, 2 h | 350,000 tested, 8.8% active | AID 504332, 2011 | Potency, µM (doses to about 102 µM), without a hit: at the top dose activity, negative = inhibition, actives largely listed as inhibitors; further: on the % scale 0 is the no-effect control and ±100 the full control effect; nearly all actives have a fitted effect of over 75% in size
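Signal arises when biotinylated H3K9 peptide, once monomethylated, bridges streptavidin donor and antibody-captured acceptor beads. Enzyme at 20 nM was preincubated 15 min with test compounds; peptide 500 nM and SAM 20 uM then reacted for 2 h.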
BAZ2B inh: qHTS Assay for Inhibitors of BAZ2B. Potency, µM (titrated, usually from 114 µM), for inactives: at the top dose activity change, negative = inhibition, usual class: inhibitors. Bromodomain adjacent to zinc finger domain protein 2B (Homo sapiens), Q9UIF8. 360,000 tested, 4.4% active. AlphaScreen BAZ2B-H3K14Ac peptide displacement; further: on the % scale 0 is the no-effect control and ±100 the full control effect; nearly all actives have a fitted effect of over 60% in size
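Compounds, titrated to a top concentration of 110 uM, were incubated 30 min at room temperature with preformed BAZ2B/acetyl-K14 H3 peptide complex (50 nM each). Proximity signal was measured by AlphaScreen after 20 min with beads.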
ALOX12 inh: Primary qHTS assay for inhibitors of human arachidonate 12S-lipoxygenase (ALOX12): Round 2 | purified 12hLO, xylenol orange hydroperoxide absorbance | Potency, µM (series often up to 108 µM), without a hit: top-dose activity change, negative = inhibition, actives largely listed as inhibitors | 580,000 tested, 1.1% active | AID 1671190, 2021; further: on the % scale 0 is the no-effect control and ±100 the full control effect
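Hydroperoxide product was detected by ferrous iron/xylenol orange as the 573 to 405 nm absorbance ratio. Arachidonic acid at 40 uM (final) was turned over for 30 min at room temperature by 150 nM human 12hLO, pH 7.0 Hepes buffer, after 15 min compound preincubation.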
* marks the source's active call; other numbers are inactive results; ? = inconclusive; . = no result shown; [ ] = dose if it differs, or a comment. The call rests on the fitted dose curve; in most records, active means well fitted curve in the direction sought with a large enough effect; inconclusive means small, poorly fitted or top-dose-only effect, or another doubt; inactive means no such curve, though single readings can be large; an effect the other way counts as inactive or inconclusive. Potency means the concentration at half of the fitted maximal effect.

SMILES	Sfp inh	JMJD2A Tudor inh	HP1b chromo inh	G9a inh	BAZ2B inh	ALOX12 inh
COc1cc(C(CCN2CCCCC2)c2c(OC)cc(OC)c3c(-c4ccccc4)cc(=O)oc23)cc(OC)c1OC (configuration not stated)	?	?	10%	7%[59 µM]	-27%	-2%
Cc1ccc(CNC(=S)NNC=O)cc1	.	.	.	.	.	5%
CC(C)(C)C(=O)Nc1cc(S(=O)(=O)Nc2ccc(Cl)cc2)ccc1O	9%	-8%	4%	-42%	-2%	40µM*
CCOc1ccccc1NC(=O)c1cccc2ccccc12	-4%	75%	96%	67%	12%	0%
O=C(O)c1cccc(CN2C(=O)S/C(=C/c3cccc([N+](=O)[O-])c3)C2=O)c1	71µM*	2%[11.4 µM]	-17%	?	-33%	?
O=C(C1CC1)N1CCN(c2ccc([N+](=O)[O-])cc2-n2cccc2)CC1	2%	?	-36%	.	45µM*	-8%
CC(C)c1cccc(NC(=O)Cn2cccc2-c2nc(-c3ccc4c(c3)OCO4)no2)c1	.	.	.	.	.	1%
C/C(=N\Nc1ccc(C(=O)O)cc1)c1ccc(-n2ccnc2)cc1	8%	-29%	32%	13µM*	-23%	56%
COC(=O)c1ccc(OC(=O)CCS(=O)(=O)c2ccc(C)cc2)cc1	.	-6%	27%	35µM*	0%	-30%
O=C1/C(=C\c2cccc([N+](=O)[O-])c2O)SC(=S)N1Cc1ccccc1	?	8.9µM*	?	2µM*	2µM*	?
O=C(C1Cn2cccc2C(=O)N1Cc1cccnc1)N1CCN(c2ncccn2)CC1 (configuration not stated)	.	.	.	.	.	15%
COc1ccc(-c2cc(C(=O)N3CCCCCC3)c3ccccc3n2)c(OC)c1	40µM*	-28%	18%	40µM*	-34%	?
O=C(N[C@@H](Cc1ccccc1)C(=O)O)c1cccnc1	11%	-10%	45%	50µM*	-34%	-16%
CC1=NCCN1S(=O)(=O)c1cc([N+](=O)[O-])ccc1Cl	14%	-1%	-16%	45µM*	-14%	-8%
Cc1oc2cc(OCc3ccccc3)ccc2c(=O)c1Oc1ccccc1	.	.	.	.	.	-8%
O=C(c1ccc(COc2ccc(Br)cc2)o1)N1N=C(C(F)F)CC1(O)C(F)F (configuration not stated)	?	-10%	30%	14%[59 µM]	7%	-4%
CCCCn1c(=O)n(CC(=O)NCc2ccc(Cl)cc2)c(=O)c2c1ncn2CC(C)C	.	.	.	.	.	-14%
CCn1nc(NC(=O)Cc2ccc(OC)cc2)c2cc3cc(C)ccc3nc21	-10%	-9%	23%	45µM*	-4%	?
CCOC(=O)C(C)/C(C)=N/NC(N)=S (configuration not stated)	40µM*	-12%[57.1 µM]	38%	?	1%	-10%
NC(=S)N/N=C/c1cccc(/C=N/NC(N)=S)c1	-28%	-23%	1%	.	-12%	?
Cc1cc(F)ccc1Oc1cc(NN2CCCCC2)c([N+](=O)[O-])cc1[N+](=O)[O-]	1%	?	-15%	?	?	?
O=C(CN1CCN(C(=O)c2ccc(I)cc2)CC1)N1CCCCC1	.	.	.	.	.	30%
CCn1nccc1C(=O)NCC1Cn2cccc2C(=O)N1C (configuration not stated)	.	.	.	.	.	13%
N#Cc1ccc(OCC(=O)Nc2ccncc2)cc1	-24%	-2%	35%	50µM*	-11%	?
COc1ccc(NC(=O)COc2ccc(/C=C/c3cccc[n+]3C)cc2OC)cc1	10%	-9%	10%	9%	-15%	?
SMILES	Sfp inh	JMJD2A Tudor inh	HP1b chromo inh	G9a inh	BAZ2B inh	ALOX12 inh
CC(C)(C)OC(=O)NCCCC1=CC2=CC(=O)C(C)(OC(=O)c3ccc(Cl)nc3)C(=O)C2=CO1 (configuration not stated)	-2%	.	.	.	.	.
N#Cc1cccc(NC(=O)N2CC[C@@]3(CCCNC3)C2)c1	79µM*	.	.	-14%[12.7 µM]	.	-17%[57.4 µM]
CCc1nc(NCCO)c(C#N)c2c1CSC(C)(C)C2	71µM*	-9%	64%	.	-7%	119%
Cc1nnc2n1CCC(N(C)C(=O)NCc1ccco1)CC2 (configuration not stated)	.	.	.	.	.	29%
CC(C)C[C@H](NC(=O)c1[nH]cnc1C(=O)N[C@@H](C)C(=O)OC(C)(C)C)C(=O)OCc1ccccc1	24%	-14%	44%	7%[59 µM]	0%	14%
COc1cccc(/C=N/n2nnnc2N)c1OCc1ccccc1Cl	7%	0%	32%	15%[59 µM]	0%	0%
COC(=O)CCC(=O)OC1(C)C(=O)C2=COC(c3ccc(OC)cc3)=CC2=C(Br)C1=O (configuration not stated)	12%	32µM*	?	?	45µM*	.
Cc1nc(NCc2ccco2)c2cn[nH]c2n1	.	-27%	-13%	.	.	1%
CCOC(=O)c1c(NC(=O)CSc2nc3cccnc3n2C)sc(C(C)=O)c1C	?	-15%	30%	0%[2.33 µM]	6%	.
Cc1ccc(C(=O)NC(=S)Nc2ccccc2N2CCOCC2)cc1C	4%	?	?	22µM*	?	.
COc1ccc(N2CCN(C(=O)c3cn(Cc4ccccc4)nc3-c3cccnc3)CC2)cc1	.	-31%	4%	8.9µM*	-36%	-1%
Cc1ccc(C)c(NC(=O)c2ccc3c(=O)n(-c4ccccc4)c(=O)[nH]c3c2)c1	.	.	.	.	.	9%
CCOc1ccc(CN2CCN(CC3=Cc4cccc(OC)c4OC3)CC2CCO)cc1 (configuration not stated)	-16%	-27%	16%	1%[12.7 µM]	-14%	2%
Cc1[nH]c(C)c(S(=O)(=O)Nc2cccc3c2CCCC3)c1C(=O)N1CCCCC1	.	.	.	.	.	-24%
Nc1ncc(Br)cc1Br	4%	-3%	25%	-13%[59 µM]	-6%	11%
Cc1ccccc1-n1c(=O)cc(N2CCCCCC2)[nH]c1=O	5%	-12%	25%	-13%[59 µM]	-5%	?
CCCOc1ccc(C(=O)CCC(=O)OCC(=O)Nc2ccc(OCC)cc2)cc1	10%	.	.	2%[12.7 µM]	-4%	-4%
